Data on 18 compounds can be found in PubChem BioAssay (EPA / NIEHS).

By AC50 is commonly meant the concentration giving half of the maximal activity seen.

Test [1] is described as follows: ATG_CRE_CIS: Attagene CIS-FACTORIAL HepG2 Assay for human cAMP Responsive Element (CRE) binding protein 3 (AID 2282926). As to conditions: HepG2 CRE cis-reporter, Attagene multiplexed mRNA; actives raise or lower the signal. The method, boiled down:
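HepG2 cells transiently transfected with a multiplexed reporter library (CRE-driven unit among them) were dosed for 24 h. Reporter mRNA was quantified by RT-PCR, fluorescent labelling, HpaI digestion and capillary electrophoresis, with bidirectional fitting against DMSO baseline.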

Test [2] concerns the target CCAAT/enhancer-binding protein beta (Homo sapiens) (UniProt P17676). The experiment in a line: ATG_C_EBP_CIS: Attagene CIS-FACTORIAL HepG2 Assay for human CCAAT/Enhancer Binding Protein (C/EBP) beta (AID 2282927). As to conditions: HepG2 Attagene cis-factorial transcription factor reporter; actives raise or lower the signal. An outline of the steps:
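Following a 24 h incubation with test chemical, transfected HepG2 cells yielded RNA whose reporter transcripts were quantified by RT-PCR and fluorescent capillary electrophoresis, with DMSO serving as baseline for bidirectional fitting.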

A short description of test [3]: ATG_CMV_CIS: Attagene CIS-FACTORIAL HepG2 Assay for human CMV (Internal Marker) (AID 2282928).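 Note: endpoint acts as a background internal control marker rather than a target.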 The note with it: HepG2 CMV promoter reporter, transcription factor profiling; actives raise or lower the signal. An outline of the steps:
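HepG2 cells transiently transfected with multiple cis-regulated reporter units; 24 h compound exposure. Reporter mRNA quantified by RT-PCR, 6-FAM primer-extension labeling, HpaI digestion and capillary electrophoresis; bidirectional fitting against DMSO baseline.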

A short description of test [4]: ATG_DR4_LXR_CIS: Attagene CIS-FACTORIAL HepG2 Assay for human Liver X Receptor (LXR), DR4 submotif (AID 2282929). The note with it: HepG2 Attagene DR4 cis-reporter, mRNA transcription; actives raise or lower the signal. The method, boiled down: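 HepG2 cells were transiently transfected with multiple cis-regulated reporter units and dosed for 24 hours. The DR4 reporter mRNA was quantified by RT-PCR, 6-FAM labelling and capillary electrophoresis. Bidirectional fits used DMSO as baseline.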

Test [5] addresses Aryl hydrocarbon receptor (Homo sapiens) (UniProt P35869). The experiment in a line: ATG_Ahr_CIS: Attagene CIS-FACTORIAL HepG2 Assay for human Aryl Hydrocarbon Receptor (Ahr) (AID 2282930). The note with it: HepG2 AhR cis-factorial reporter transcription; actives raise or lower the signal. An outline of the steps:
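Values derive from bidirectional fitting against DMSO negative control. Underlying signal: cis-element reporter mRNA in transiently transfected HepG2, harvested 24 h post-dose and measured by RT-PCR plus capillary electrophoresis.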

Test [6] is described as follows: ATG_AP_1_CIS: Attagene CIS-FACTORIAL HepG2 Assay for human Activator Protein 1 (AP-1) (AID 2282931). The note with it: HepG2 Attagene cis-factorial AP-1 reporter mRNA; actives raise or lower the signal. The method, boiled down: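 HepG2 cells transiently transfected with cis-element-driven reporter transcription units, dosed for 24 hours. Reporter mRNA measured by RT-PCR, 6-FAM labelling, HpaI digestion and capillary electrophoresis. Bidirectional fitting against DMSO baseline.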

Test [7] can be described thus: ATG_AP_2_CIS: Attagene CIS-FACTORIAL HepG2 Assay for human Activator Protein 2 (AP-2) (AID 2282932). As to conditions: HepG2 AP-2 cis-reporter, Attagene transcription factor profiling; actives raise or lower the signal. An outline of the steps: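 Bidirectional curve fitting against DMSO was applied to reporter mRNA signals from HepG2 cells 24 h after dosing. Cis-promoter reporter units, transiently transfected, were read by RT-PCR plus capillary electrophoresis.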

The nature of test [8]: ATG_BRE_CIS: Attagene CIS-FACTORIAL HepG2 Assay for human Bone Morphogenetic Protein (BMP) Response Element (BRE) (AID 2282933). The note with it: HepG2 BMP response element reporter, Attagene transcription factor profiling; actives raise or lower the signal. An outline of the steps: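 After a 24 h chemical treatment, transiently transfected HepG2 cells were lysed for RNA; reporter transcripts were quantified by fluorescent RT-PCR and capillary electrophoresis, normalised to DMSO.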

Test [9] has as its target Retinoic acid receptor alpha (Homo sapiens) (UniProt P10276). The test can be described thus: ATG_DR5_RAR_CIS: Attagene CIS-FACTORIAL HepG2 Assay for human Retinoic Acid Receptor Alpha (RARE), DR5 submotif (AID 2282934).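 For AC50: reporter responds to endogenous RAR alpha beta and gamma in HepG2 not RARA alone.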 As to conditions: HepG2 Attagene cis-factorial RARE DR5 reporter, mRNA; actives raise or lower the signal. The method, boiled down: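 Endpoint fitted in both directions relative to DMSO as negative control. It reflects DR5 cis-element reporter mRNA induction in transiently transfected HepG2 cells, measured 24 h after dosing through RT-PCR and fluorescent capillary electrophoresis.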

For test [10], the target named is Transcription factor E2F1 (Homo sapiens) (UniProt Q01094). The experiment in a line: ATG_E2F_CIS: Attagene CIS-FACTORIAL HepG2 Assay for human E2F Transcription Factor 1 (AID 2282935). As to conditions: HepG2 Attagene cis-reporter, E2F reporter RNA transcripts; actives raise or lower the signal. The method, boiled down: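 Multiplexed cis-reporter assay: HepG2, transient transfection, 24 h dosing, mRNA quantitation by labeled RT-PCR and CE.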

Values joined by “and” are separate entries in the source; they are usually repeats but may differ in a detail not shown here. Identical values can stand only once. The source holds several records for some structures; these can differ, active in one and inactive in another. Active and inactive are the calls of the source. Rule for the calls: active = hit-call score of the fitted dose curve at least 0.9, where 1 is the maximum; inactive = score below 0.9.

Chain of CCAAT/enhancer-binding protein beta (Homo sapiens) (P17676 whole entry, looked up): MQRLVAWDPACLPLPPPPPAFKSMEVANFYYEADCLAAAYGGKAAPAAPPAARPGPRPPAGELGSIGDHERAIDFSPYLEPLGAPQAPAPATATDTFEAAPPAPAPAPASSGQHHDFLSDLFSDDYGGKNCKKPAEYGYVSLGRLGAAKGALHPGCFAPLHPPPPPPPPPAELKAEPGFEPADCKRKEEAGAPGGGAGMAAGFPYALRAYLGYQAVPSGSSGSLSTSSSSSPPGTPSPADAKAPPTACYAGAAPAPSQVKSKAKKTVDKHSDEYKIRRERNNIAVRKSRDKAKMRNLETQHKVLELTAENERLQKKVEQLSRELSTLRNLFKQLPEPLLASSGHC
Chain of Retinoic acid receptor alpha (Homo sapiens) (P10276 whole entry, looked up): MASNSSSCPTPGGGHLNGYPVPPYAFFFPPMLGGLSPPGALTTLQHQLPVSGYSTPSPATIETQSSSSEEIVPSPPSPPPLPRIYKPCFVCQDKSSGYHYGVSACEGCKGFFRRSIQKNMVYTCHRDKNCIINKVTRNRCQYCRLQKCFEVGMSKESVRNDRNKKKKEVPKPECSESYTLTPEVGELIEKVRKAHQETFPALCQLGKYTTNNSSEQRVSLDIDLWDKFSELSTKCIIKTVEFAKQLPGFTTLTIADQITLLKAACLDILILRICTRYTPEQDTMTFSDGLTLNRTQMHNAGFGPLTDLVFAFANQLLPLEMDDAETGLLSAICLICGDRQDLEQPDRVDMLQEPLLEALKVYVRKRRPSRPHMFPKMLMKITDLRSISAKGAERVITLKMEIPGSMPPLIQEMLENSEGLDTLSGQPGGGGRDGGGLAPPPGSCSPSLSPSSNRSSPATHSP
Chain of Aryl hydrocarbon receptor (Homo sapiens) (P35869 whole entry, looked up): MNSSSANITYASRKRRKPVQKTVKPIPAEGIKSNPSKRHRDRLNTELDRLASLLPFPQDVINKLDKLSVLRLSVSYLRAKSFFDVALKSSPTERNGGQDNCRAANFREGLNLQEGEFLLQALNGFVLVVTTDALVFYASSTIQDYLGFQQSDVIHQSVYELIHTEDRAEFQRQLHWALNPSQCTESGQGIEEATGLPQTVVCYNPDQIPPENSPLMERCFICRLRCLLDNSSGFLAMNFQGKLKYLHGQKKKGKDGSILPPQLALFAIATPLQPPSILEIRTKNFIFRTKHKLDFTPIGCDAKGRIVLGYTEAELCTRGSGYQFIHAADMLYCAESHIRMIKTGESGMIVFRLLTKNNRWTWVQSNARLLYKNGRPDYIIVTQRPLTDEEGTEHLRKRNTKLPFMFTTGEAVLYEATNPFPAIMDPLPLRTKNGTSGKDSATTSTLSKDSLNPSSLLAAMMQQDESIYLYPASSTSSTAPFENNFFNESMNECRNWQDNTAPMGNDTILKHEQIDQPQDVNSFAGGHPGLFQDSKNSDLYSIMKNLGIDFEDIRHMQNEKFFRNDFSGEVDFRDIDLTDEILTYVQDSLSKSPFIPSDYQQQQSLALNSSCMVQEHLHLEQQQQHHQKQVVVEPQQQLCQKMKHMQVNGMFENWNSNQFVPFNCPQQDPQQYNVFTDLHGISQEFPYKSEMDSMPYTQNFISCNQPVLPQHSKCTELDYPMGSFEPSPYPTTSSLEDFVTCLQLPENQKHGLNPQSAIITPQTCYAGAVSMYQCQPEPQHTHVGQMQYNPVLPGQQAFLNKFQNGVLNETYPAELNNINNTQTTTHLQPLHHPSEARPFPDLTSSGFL
Chain of Transcription factor E2F1 (Homo sapiens) (Q01094 whole entry, looked up): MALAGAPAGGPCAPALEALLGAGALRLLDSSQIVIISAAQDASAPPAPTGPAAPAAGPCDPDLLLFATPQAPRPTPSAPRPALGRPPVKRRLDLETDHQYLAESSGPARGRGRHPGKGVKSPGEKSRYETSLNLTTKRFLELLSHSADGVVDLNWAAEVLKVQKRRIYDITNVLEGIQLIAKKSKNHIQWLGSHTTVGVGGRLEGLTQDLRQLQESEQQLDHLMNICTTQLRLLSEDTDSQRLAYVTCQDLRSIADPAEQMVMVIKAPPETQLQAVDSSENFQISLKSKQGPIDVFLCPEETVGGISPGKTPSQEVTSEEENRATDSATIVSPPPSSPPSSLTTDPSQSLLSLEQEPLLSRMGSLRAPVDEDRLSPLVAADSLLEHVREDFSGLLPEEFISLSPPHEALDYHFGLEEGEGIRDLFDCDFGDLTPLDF

Take `c1ccc(C[n+]2cccc3ccccc32)cc1`: the outcome in test [1], in test [2], in [4], in test [7], in test [8] and in test [9] was inactive. Also, the call in [10] was inactive. Besides, the figures for the AC50 in test [3], in test [5] and in test [6] were 100 µM (active), 69.6 µM (active) and 41.1 µM (active), respectively.
As to `O=C(O)Cc1cc(I)c(Oc2ccc(O)c(I)c2)c(I)c1`, the compound was called inactive in test [1], in test [2], in test [3], in test [4], in test [5] and in test [6]. For the same compound, the compound was classed as inactive in test [7], in [8], in test [9] and in test [10]. The AC50 in [6] is 160 µM (active) and 100 µM (active) and 74.8 µM (active); in test [7] it was 50.9 µM (active); in [8], 89 µM (active).
With `O=C1CCC(C2CCCCC2)CC1`, the compound was called inactive in [1], in test [2], in test [3], in test [4], in test [5] and in test [7]. Also, the result in test [8], in test [9] and in test [10] was inactive. For the same compound, the AC50 is 100 µM (active) and 39.3 µM (active) in test [3]; 164 µM (active) and 171 µM (active) and 160 µM (active) in test [4]; 133 µM (active) [middle of 4 runs] in test [6]; 163 µM (active) in test [7]; 147 µM (active) and 156 µM (active) in [8].
Turning to `Clc1cc(Cl)c2c(c1)N=C1CCCCCN1C2`, the compound was classed as inactive in test [1], in [2], in test [3], in test [5], in test [6] and in test [7]. The compound was called inactive in test [8], in [9] and in [10]. In addition, the AC50 in test [4] is 78.1 µM (active).
Consider `CCCCOC(=O)CC(CC(=O)OCCCC)(OC(C)=O)C(=O)OCCCC`, for which the result in [1], in test [2], in [3], in test [4], in [5] and in test [6] was inactive. The compound was called inactive in [7], in test [8] and in test [10]. Also, the AC50 in test [4] was 23.4 µM (active); in test [8], 42.6 µM (active).
With `Cc1oc2c(NC(=O)c3c(Cl)cccc3Cl)cccc2c1C(C)(C)O`, the call in [1], in test [2], in test [4], in test [7] and in [10] was inactive. Also, the AC50 is 6.16 µM (active) in [3]; 4.28 µM (active) in test [5]; 38 µM (active) in test [6]; 152 µM (active) in test [8]; 3.06 µM (active) in [9].
As for `CC(=O)N1CCN(c2ccc(OC[C@H]3CO[C@](Cn4ccnc4)(c4ccc(Cl)cc4Cl)O3)cc2)CC1`, the half-maximal activity concentration (AC50) in test [1] is 20.7 µM (active); in test [3], 44.4 µM (active); in [4], 43.9 µM (active); in [5], 0.412 µM (active); in test [6] it was 43.5 µM (active); in test [8], 28.6 µM (active). For the same compound, the result in test [2], in test [7], in test [9] and in test [10] was inactive.
Regarding `CCCOC(=O)c1cc(O)c(O)c(O)c1`, the result in test [1], in [2], in test [4], in [5], in test [6] and in test [7] was inactive. Also, the result in test [8] and in test [9] was inactive. Moreover, the half-maximal activity concentration (AC50) in test [3] is 58.6 µM (active); in [10], 169 µM (active).
Take `C[C@]12CC[C@@H]3c4ccc(O)cc4CC[C@H]3[C@@H]1CC[C@H]2O`: the call in test [1], in test [2], in [4], in test [5], in test [6] and in test [7] was inactive. Moreover, the result in [8], in [9] and in test [10] was inactive. In addition, the values for the AC50 in [3], in test [5] and in test [9] were 27.5 µM (active) [middle of 4 runs], 49 µM (active) and 5.92 µM (active), respectively.
Turning to `CCCC(=O)OCCC(C)C`, the compound was called inactive in [1], in test [2], in test [3], in [4], in [5] and in [6]. In addition, the compound was classed as inactive in test [7], in test [8], in test [9] and in test [10].
As to `O=C=NCCCCCCN=C=O`, the compound was called inactive in [1], in test [2], in test [3], in test [4], in [5] and in [6]. For the same compound, the compound was classed as inactive in test [7], in [8], in test [9] and in [10].
As for `CCCCCc1ccc(N)cc1`, the call in test [1], in test [2], in test [3], in [4], in [5] and in test [6] was inactive. Besides, the compound was called inactive in [7], in test [8], in test [9] and in test [10]. The AC50 in test [5] is 65.5 µM (active); in test [6] it was 25.9 µM (active).
In the case of `Cc1ccc(C(C)C)cc1`, the compound was called inactive in test [1], in test [2], in [3], in [4], in test [5] and in test [6]. Moreover, the compound was classed as inactive in test [7], in [8], in [9] and in test [10].
For the compound `CCO[Si](CCCNC(N)=O)(OCC)OCC`, the compound was classed as inactive in test [1], in test [2], in test [3], in [4], in [5] and in test [6]. For the same compound, the compound was classed as inactive in test [7], in [8], in [9] and in [10].
For the compound `CCN(Cc1cccnc1)C(=O)c1cccc(Cl)c1[C@]1(C)C(=O)N(Cc2ccc(OC)cc2OC)c2ccc(Cl)cc21`, the AC50 was 10.8 µM (active) in test [1]; 8.21 µM (active) in [3]; 7.45 µM (active) in test [4]; 1.75 µM (active) in test [5]; 10.3 µM (active) in test [6]; 0.293 µM (active) in [9]. Further, in test [10], the AC50 was 7.42 µM (active). The outcome in test [2], in [7] and in [8] was inactive.
For `CCCCCCCCCCCO`, the compound was called inactive in test [1], in test [2], in test [3], in test [4], in test [5] and in test [6]. The outcome in test [7], in test [8], in test [9] and in test [10] was inactive.
As to `CN(C)c1ccc(C(=C2C=CC(=[N+](C)C)C=C2)c2ccc(N(C)C)cc2)cc1`, the outcome in [1], in [3], in test [5], in test [7], in [8] and in test [10] was inactive. Moreover, the AC50 in test [2] is 4.56 µM (active); in test [4] it was 2.86 µM (active); in test [6], 2.23 µM (active); in test [9] it was 2.58 µM (active).
For the compound `c1ccc2n[nH]nc2c1`, the call in test [1], in test [2], in test [3], in test [4], in test [5] and in test [6] was inactive. The call in test [7], in test [8], in [9] and in test [10] was inactive. In addition, the half-maximal activity concentration (AC50) in test [5] was 51.9 µM (active).
